# In PubChem BioAssay (NCI):
# This is part of a sample that, as a whole, favours compounds with a hit. Of some 83,000 tested, about 20% had one in any assay.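 The endpoint reported here, percent growth, reads 100 for growth as untreated, 0 for no net growth and -100 for all cells dead.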 A number with no mark means an inactive call. The source made the active and inactive calls. How the source made its calls: active means growth percent below 10; inactive means the rest.
# Legend:
# Assay in all cases: NCI-60 one-dose screen, 48 h (100 = growth as untreated, 0 = no growth, -100 = all killed)
# Conditions in all cases: 10 µM unless noted
# [1] = test system: RPMI-8226 leukemia
# [2] = test system: OVCAR-8 ovarian
# [3] = test system: OVCAR-5 ovarian
# [4] = test system: OVCAR-4 ovarian
# [5] = test system: SK-OV-3 ovarian
# [6] = test system: IGROV1 ovarian
# [7] = test system: OVCAR-3 ovarian
# [8] = test system: HS 578T breast
# [9] = test system: NCI/ADR-RES ovarian
# [10] = test system: T-47D breast
# [11] = test system: BT-549 breast
# [12] = test system: MDA-MB-435 melanoma
# [13] = test system: SW-620 colon
# [14] = test system: MCF7 breast
# [15] = test system: HCT-116 colon
# [16] = test system: HCC-2998 colon
# [17] = test system: KM12 colon
Structure (SMILES),growth [1],growth [2],growth [3],growth [4],growth [5],growth [6],growth [7],growth [8],growth [9],growth [10] [%],growth [11],growth [12],growth [13],growth [14],growth [15],growth [16],growth [17]
CC1Cc2c(N(C)C)ncnc2N(C)c2ccc(Cl)cc21 (stereo not given),31.3%,45.9%,73.8%,49.7%,46.3%,57.5%,5.13% (active),-1.26% (active),25.9%,37.1,24.6%,-32.2% (active),17.9%,15.2%,16.9%,50.1%,23.6%
CCOC(=O)c1cc(/C(=N\O)c2cc(OC)c(OC)c(OC)c2)n2c(C)cccc12,41.5%,54.3%,73.2%,54.1%,38.4%,52.5%,15.7%,12.4%,29.3%,27.7,19.4%,-10.2% (active),23.3%,17.1%,27.2%,70.8%,27.9%
Nc1cc2c(cc1N)-c1cc(N)c(N)cc1C2,95.9%,103%,109%,108%,99.2%,97.6%,109%,94.3%,111%,110,79.7%,108%,102%,93.5%,104%,105%,101%
CN(C)C1CCC(NC2=CC(=O)C=CC2=O)CC1 (stereo not given),111%,113%,118%,111%,119%,105%,116%,108%,111%,110,114%,114%,117%,97.9%,5.98% (active),126%,108%
COc1ccc(-n2c(C)cc(-c3ccccc3)c2C)cc1,14.9%,51.6%,63.8%,38%,83.2%,72%,75.5%,74.1%,40.2%,27.5,47%,12.1%,41.2%,28%,21%,35.1%,37.7%
COc1ccc(C(=O)N2CCN(C(=O)c3cc(OC)c(OC)c(OC)c3)CC2)cc1OCCCCOc1cc2c(cc1OC)C(=O)N1CCC[C@H]1C=N2,90.3%,209%,111%,112%,108%,-18.9% (active),105%,-24.2% (active),110%,85.4,115%,108%,110%,98.8%,101%,,129%
O=Nc1c(-c2c(O)[nH]c3ccc([N+](=O)[O-])cc23)[nH]c2ccc(O)cc12,-7.92% (active),7.71% (active),110%,19.7%,-9.52% (active),6.36% (active),4.31% (active),1.21% (active),42%,16.8,4.59% (active),9.35% (active),3.18% (active),2.75% (active),2.29% (active),8.93% (active),-33% (active)
COc1ccc(C2CC(c3cccs3)=NN2c2ccc(S(=O)(=O)NC(=O)NCc3cccc(OC)c3)cc2)cc1 (stereo not given),95.3%,107%,113%,103%,82.6%,108%,106%,97.5%,103%,85.7,116%,52.3%,107%,99%,98.8%,111%,98.5%
CCCCNC(=O)NS(=O)(=O)c1ccc(N2N=C(c3ccc(C)cc3C)CC2c2ccc(OC)cc2)cc1 (stereo not given),40.3%,62.9%,89.6%,68.4%,101%,98.9%,75.2%,87.3%,45%,75,49.9%,9.96% (active),75.9%,48.7%,51.6%,58.6%,48%
COc1cc(/C=C2\C=C(c3ccc(F)cc3)N(Cc3ccccc3)C2=O)cc(OC)c1OC,50.7%,48.8%,89.6%,51%,99.3%,84.4%,70.3%,87.1%,62.1%,49.1,77.3%,75.2%,77.4%,50.8%,42.2%,103%,63.1%
CCC(=O)Nc1ccccc1C#C/C=C\C#Cc1ccccc1SC,20.1%,144%,69.1%,74.6%,78.1%,-49.3% (active),65%,-34.3% (active),49.9%,57.2,71.6%,-16.5% (active),35.3%,62.2%,41.6%,,43.5%
C=CCOc1ccc(/C(O)=C2\C(=O)C(=O)N(c3nccs3)C2c2ccccc2F)cc1 (stereo not given),136%,102%,122%,81.3%,109%,3.7% (active),93.5%,104%,119%,100,113%,94%,103%,112%,95.4%,107%,89.4%
COC(=O)CCCCN=Cc1c(O)c(O)c(C(C)C)c2cc(C)c(-c3c(C)cc4c(C(C)C)c(O)c(O)c(C=NCCCCC(=O)OC)c4c3O)c(O)c12,17.7%,16.4%,17.8%,13.7%,40.1%,26.4%,14.3%,9.48% (active),52.8%,24.9,28.2%,25.7%,17%,9.71% (active),14.9%,29.7%,16.1%
COc1ccc(/C(=N/O)c2cc(F)c(F)c(OC)c2F)cc1O,22.1%,17.7%,52.1%,58.6%,17.3%,50.6%,-2.69% (active),8.26% (active),17.4%,28.4,33.5%,-35.7% (active),15.2%,18.7%,15.6%,42.7%,29.3%
CC1CCc2c(sc(NC(=O)CSc3nnc4ccccn34)c2C(N)=O)C1 (stereo not given),119%,109%,99.7%,114%,131%,33.8%,104%,114%,118%,105,142%,99%,109%,96%,104%,105%,108%
Cc1ccc2c(c1)C(C)Cc1c(ncnc1-n1cnc3ccccc31)N2C (stereo not given),21.8%,21.3%,42.8%,30%,43.5%,37.6%,-34.7% (active),8.03% (active),17%,50.3,-1.38% (active),-47.9% (active),21.6%,13.5%,5.53% (active),17.4%,13.8%
COc1ccc(OC)c(NC(=O)c2cc(S(=O)(=O)N3CCc4ccccc43)ccc2OC)c1,82.6%,75.5%,89.8%,94.2%,92.6%,-39.9% (active),112%,-43.4% (active),94.3%,93.4,104%,96.1%,96.7%,113%,72.2%,,111%
CC(=O)N1Cc2ccccc2C(C)Cc2cc(Cl)ccc21 (stereo not given),105%,109%,99.1%,97.9%,108%,102%,109%,97.7%,117%,100,115%,106%,106%,102%,105%,100%,103%
COc1cc(C2CC(c3c(C)[n+]([O-])c4ccccc4[n+]3[O-])=NN2)cc(OC)c1OC (stereo not given),102%,109%,100%,104%,103%,16.2%,98%,103%,101%,95.4,104%,95.6%,101%,91.8%,104%,76.1%,104%

Structure (SMILES),growth [1],growth [2],growth [3],growth [4],growth [5],growth [6],growth [7],growth [8],growth [9],growth [10] [%],growth [11],growth [12],growth [13],growth [14],growth [15],growth [16],growth [17]
CCN(CC)S(=O)(=O)c1ccc2[nH]c(=O)cc(C(=O)Nc3ccc(OC)cc3OC)c2c1,108%,109%,100%,115%,108%,34.4%,118%,103%,99.6%,101,136%,108%,108%,99.6%,97.3%,75.3%,110%
Cc1cc2c(C(C)C)c(O)c(O)c(C=NCCCCCCC(=O)O)c2c(O)c1-c1c(C)cc2c(C(C)C)c(O)c(O)c(C=NCCCCCCC(=O)O)c2c1O,10.1%,30.6%,55.9%,28.2%,63.7%,28.6%,25.8%,22.2%,67.6%,26.9,37.8%,27.2%,27.2%,11.7%,17.6%,33.5%,15.7%
O=C1Nc2cc(Cl)ccc2/C1=C/c1ccc(N2CCOCC2)s1,85.7%,98.2%,94.4%,99.1%,113%,45.3%,115%,129%,99.8%,84,109%,102%,102%,86.7%,96.6%,114%,105%
CC(=O)OC[Si](C)(C)c1ccccc1,110%,101%,108%,103%,103%,114%,112%,103%,112%,105,107%,99.1%,101%,107%,99.9%,122%,110%
CC(=O)c1cc(C(=O)c2ccc3c(c2)Sc2ccccc2N3)c2cc(C)ccn12,12.3%,4.39% (active),41.2%,38.1%,16.6%,27.8%,-14.3% (active),14.5%,12.1%,61.7,-13.9% (active),-19.7% (active),22.4%,10.8%,-23.6% (active),23.2%,5.18% (active)
CCN(CC)CCCC(C)N=c1cc(Nc2cc(=NC(C)CCCN(CC)CC)c3cc(OC)ccc3o2)oc2ccc(OC)cc12 (stereo not given),-38.3% (active),-1.52% (active),-28.3% (active),-48.8% (active),7.55% (active),-5.22% (active),,27.5%,3.48% (active),25.8,-69.4% (active),-87.4% (active),-2.14% (active),-26.8% (active),-21.2% (active),-88.9% (active),-4.99% (active)
O=S(=O)(O)CCl,98.7%,100%,98.3%,105%,107%,106%,106%,,103%,97.2,100%,108%,103%,103%,103%,98.9%,105%
COc1cccc(-n2cc(-c3nc(Cl)c4ccccc4n3)nn2)c1,97.7%,109%,109%,98.7%,117%,96.5%,105%,110%,97.4%,,96.1%,97.3%,110%,92.6%,89.5%,105%,106%
O=C(O)c1cccc([N+](=O)[O-])c1/C=C/c1ccccc1,105%,115%,108%,83.2%,94.6%,94.8%,103%,,103%,95.2,106%,105%,96.7%,95.5%,94.3%,103%,99.8%
CN1C(=O)[C@H]2c3c1cccc3[C@@]13NC(=O)O[C@H]1[C@H](CCC3(C)C)C2(C)C,97%,96.1%,101%,99%,120%,107%,103%,89.1%,98.8%,87.8,102%,102%,,99.7%,103%,106%,103%
CSc1ccccc1C#C/C=C\C#Cc1ccccc1N1CCCCC1=O,64.3%,103%,96.7%,102%,109%,-29.6% (active),97.6%,-20.4% (active),102%,95.1,92.1%,107%,,94.9%,95%,99.9%,114%
CCCCn1c(=O)c(C2CNC(=O)c3ccccc3N2)cc2ccccc21 (stereo not given),109%,114%,96.3%,103%,97.2%,,99.7%,94.6%,100%,93.7,97.8%,105%,99.2%,99.6%,94.9%,108%,101%
CC(Cc1nnc(SCC(=O)Nc2ccc(I)cc2)n1N)c1ccccc1 (stereo not given),59.8%,95.9%,84.4%,172%,97.8%,8.44% (active),111%,119%,96%,71.2,97.4%,99.9%,,93.4%,68.6%,86.7%,95.8%
O=S(=O)(NCCCNc1cc(-c2cn(-c3ccccc3)nc2-c2cccc(O)c2)ccn1)c1ccc(C(F)(F)F)cc1,15.4%,53%,57.8%,45.1%,54.8%,58.9%,49.6%,22.6%,35%,35.1,,34.9%,27.4%,22%,29%,-30.5% (active),23.3%
CCn1cc(C(=O)O)c(=O)c2cc(F)c(N3CCN(S(=O)(=O)c4ccc(OC)c(OC)c4)CC3)cc21,99.3%,102%,102%,110%,135%,108%,,,107%,87.2,105%,98.9%,113%,100%,105%,104%,96.2%
COc1cc(NC(=O)CCl)ccc(=O)c1,85.4%,87.6%,93.2%,75%,73.9%,58.1%,61.1%,72.2%,92%,67.1,,69.8%,,56.8%,62.6%,105%,89.6%
CC1Cc2c(N(C)C)ncnc2N(C)c2ccc(O)cc21 (stereo not given),82.9%,103%,99.4%,84.6%,86%,93.6%,88.8%,76.2%,84.2%,89.7,,,63.5%,73.9%,79.6%,88.8%,59.9%
c1ccc2c(c1)Oc1ccccc1C2C1c2ccccc2Oc2ccccc21,103%,101%,89.7%,84%,105%,91.5%,98.4%,99.6%,95.3%,81.4,106%,,97.7%,95.4%,84.2%,99.9%,95.2%
